Targets with a hit are over-represented here; the source holds about 7,900 in all. About 0.6% of all pairs of compound and target were hits. Values without a mark were called inactive.
Tests used:
Assay in all cases: log2 fold change, soluble protein after heating vs DMSO (PISA); higher = thermal stabilisation; K562 cells, 10 uM, 30 min; active = over 0.2 and 3.5 SD of the protein, either way, in both replicates (recomputed)
[1] = compound: NC(=O)Nc1cc(-c2cccc(F)c2)sc1C(=O)N[C@H]1CCCNC1
How it was run: (§1)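 Soluble protein was quantified by TMTpro 16plex LC-MS/MS after channel sums were equalised. It was obtained as the supernatant after 21,000xg for 90 min from pooled aliquots of K562 cells (2×10^6 cells/mL, 10 μM compound, 30 min) heated for 3 min across 48°C-58°C and extracted in PBS with 0.5% NP-40 at 4°C. Thermal stability values are relative to control samples and come from duplicates. They are given as log2 fold changes.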

[2] = compound: NC(=O)c1cnc(N[C@@H]2CCCC[C@@H]2N)nc1Nc1cccc(-n2nccn2)c1
How it was run: as §1

[3] = compound: NC1(c2ccc(-c3nc4ccn5c(=O)[nH]nc5c4cc3-c3ccccc3)cc2)CCC1
How it was run: as §1

[4] = compound: NCC(=O)Nc1ccc(-n2nc(C(F)(F)F)cc2-c2ccc3c(ccc4ccccc43)c2)cc1
How it was run: as §1

entinostat = compound: Nc1ccccc1NC(=O)c1ccc(CNC(=O)OCc2cccnc2)cc1 [entinostat]
How it was run: as §1

vorinostat = compound: O=C(CCCCCCC(=O)Nc1ccccc1)NO [vorinostat]
How it was run: as §1

citarinostat = compound: O=C(CCCCCCNC(=O)c1cnc(N(c2ccccc2)c2ccccc2Cl)nc1)NO [citarinostat]
How it was run: as §1

silmitasertib = compound: O=C(O)c1ccc2c(c1)nc(Nc1cccc(Cl)c1)c1ccncc12 [silmitasertib]
How it was run: as §1

[5] = compound: O=C1NC(=O)C(c2cnc3ccccn23)=C1c1cn2c3c(cc(F)cc13)CN(C(=O)N1CCCCC1)CC2
How it was run: as §1

[6] = compound: c1cc(OCCN2CCCCC2)cc(-c2n[nH]c3ccc(-c4nnc[nH]4)cc23)c1
How it was run: as §1

entospletinib = compound: c1cn2cc(-c3ccc4cn[nH]c4c3)nc(Nc3ccc(N4CCOCC4)cc3)c2n1 [entospletinib]
How it was run: as §1

UniProt Q9Y692, sequence (Q9Y692 whole entry, looked up): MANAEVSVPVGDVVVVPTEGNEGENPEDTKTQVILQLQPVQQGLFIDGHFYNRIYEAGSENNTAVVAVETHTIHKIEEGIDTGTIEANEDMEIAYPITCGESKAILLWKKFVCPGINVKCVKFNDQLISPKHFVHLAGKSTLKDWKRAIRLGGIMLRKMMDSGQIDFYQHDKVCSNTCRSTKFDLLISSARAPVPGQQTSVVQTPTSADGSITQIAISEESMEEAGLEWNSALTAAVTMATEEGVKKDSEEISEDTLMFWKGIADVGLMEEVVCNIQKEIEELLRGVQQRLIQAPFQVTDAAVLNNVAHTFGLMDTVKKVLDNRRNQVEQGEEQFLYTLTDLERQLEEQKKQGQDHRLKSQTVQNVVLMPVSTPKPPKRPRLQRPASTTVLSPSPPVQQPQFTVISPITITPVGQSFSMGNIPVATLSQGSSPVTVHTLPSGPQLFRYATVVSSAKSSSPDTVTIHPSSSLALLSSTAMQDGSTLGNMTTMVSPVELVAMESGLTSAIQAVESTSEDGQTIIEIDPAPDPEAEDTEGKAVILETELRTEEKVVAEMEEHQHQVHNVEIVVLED
UniProt Q9P2H3, sequence (Q9P2H3 whole entry, looked up): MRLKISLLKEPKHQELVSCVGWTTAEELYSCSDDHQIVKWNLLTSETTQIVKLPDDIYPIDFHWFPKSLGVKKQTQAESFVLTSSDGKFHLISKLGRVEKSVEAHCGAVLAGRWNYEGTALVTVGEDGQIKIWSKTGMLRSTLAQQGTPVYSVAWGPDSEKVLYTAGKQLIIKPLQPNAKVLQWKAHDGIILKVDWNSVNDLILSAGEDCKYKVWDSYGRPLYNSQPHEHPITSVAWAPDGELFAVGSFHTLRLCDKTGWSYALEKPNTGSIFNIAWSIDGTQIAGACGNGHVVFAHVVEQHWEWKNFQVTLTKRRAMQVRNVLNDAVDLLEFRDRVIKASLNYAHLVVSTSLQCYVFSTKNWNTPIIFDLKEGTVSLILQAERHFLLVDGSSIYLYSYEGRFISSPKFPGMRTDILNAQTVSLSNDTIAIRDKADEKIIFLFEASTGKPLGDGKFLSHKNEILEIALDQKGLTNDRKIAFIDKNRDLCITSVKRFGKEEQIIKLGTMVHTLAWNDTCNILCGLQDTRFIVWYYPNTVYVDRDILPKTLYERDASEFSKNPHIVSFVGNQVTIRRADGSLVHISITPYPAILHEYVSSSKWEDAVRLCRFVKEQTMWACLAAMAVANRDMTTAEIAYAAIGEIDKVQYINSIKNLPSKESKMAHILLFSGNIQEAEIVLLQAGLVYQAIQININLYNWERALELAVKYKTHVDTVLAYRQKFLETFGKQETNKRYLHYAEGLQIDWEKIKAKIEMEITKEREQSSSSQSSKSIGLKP
UniProt Q12894, sequence (Q12894 whole entry, looked up): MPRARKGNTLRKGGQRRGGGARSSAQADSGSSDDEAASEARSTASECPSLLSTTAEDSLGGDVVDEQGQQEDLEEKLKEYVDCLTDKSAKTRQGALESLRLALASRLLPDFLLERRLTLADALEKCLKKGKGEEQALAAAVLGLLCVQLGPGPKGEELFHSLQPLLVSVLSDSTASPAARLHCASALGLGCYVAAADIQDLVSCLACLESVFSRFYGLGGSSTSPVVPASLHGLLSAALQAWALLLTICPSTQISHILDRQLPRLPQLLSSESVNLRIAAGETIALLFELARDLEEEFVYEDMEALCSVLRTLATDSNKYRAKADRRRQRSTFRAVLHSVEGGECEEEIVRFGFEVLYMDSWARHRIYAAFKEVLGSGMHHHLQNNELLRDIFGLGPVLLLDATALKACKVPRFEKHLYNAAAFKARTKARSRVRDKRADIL
UniProt P15976, sequence (P15976 whole entry, looked up): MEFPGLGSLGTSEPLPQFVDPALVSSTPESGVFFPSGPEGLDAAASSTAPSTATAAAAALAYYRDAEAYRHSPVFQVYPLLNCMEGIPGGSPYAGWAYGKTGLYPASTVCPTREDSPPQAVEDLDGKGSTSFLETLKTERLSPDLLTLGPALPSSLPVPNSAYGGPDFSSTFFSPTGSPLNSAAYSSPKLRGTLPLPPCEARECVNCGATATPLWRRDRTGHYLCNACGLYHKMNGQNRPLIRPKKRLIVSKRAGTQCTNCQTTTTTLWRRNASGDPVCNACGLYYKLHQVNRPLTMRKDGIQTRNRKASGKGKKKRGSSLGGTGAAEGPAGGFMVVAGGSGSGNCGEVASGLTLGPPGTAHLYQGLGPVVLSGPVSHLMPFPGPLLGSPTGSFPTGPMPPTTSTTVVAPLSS
UniProt P49448, sequence (P49448 whole entry, looked up): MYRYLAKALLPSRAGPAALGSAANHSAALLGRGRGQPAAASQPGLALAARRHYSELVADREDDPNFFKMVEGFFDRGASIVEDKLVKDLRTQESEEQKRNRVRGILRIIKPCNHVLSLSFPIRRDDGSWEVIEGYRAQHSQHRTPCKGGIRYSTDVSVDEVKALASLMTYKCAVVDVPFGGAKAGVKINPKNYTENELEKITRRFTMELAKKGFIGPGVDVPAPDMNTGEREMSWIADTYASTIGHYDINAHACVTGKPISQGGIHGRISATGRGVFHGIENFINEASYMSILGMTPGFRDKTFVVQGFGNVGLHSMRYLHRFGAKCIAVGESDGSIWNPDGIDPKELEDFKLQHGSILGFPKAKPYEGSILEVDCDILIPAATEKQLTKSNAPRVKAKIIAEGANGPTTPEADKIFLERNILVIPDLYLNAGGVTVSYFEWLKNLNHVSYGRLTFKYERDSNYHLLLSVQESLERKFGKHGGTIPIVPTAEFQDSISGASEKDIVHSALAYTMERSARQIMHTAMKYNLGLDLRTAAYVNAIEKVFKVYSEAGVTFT
UniProt P49840, sequence (P49840 whole entry, looked up): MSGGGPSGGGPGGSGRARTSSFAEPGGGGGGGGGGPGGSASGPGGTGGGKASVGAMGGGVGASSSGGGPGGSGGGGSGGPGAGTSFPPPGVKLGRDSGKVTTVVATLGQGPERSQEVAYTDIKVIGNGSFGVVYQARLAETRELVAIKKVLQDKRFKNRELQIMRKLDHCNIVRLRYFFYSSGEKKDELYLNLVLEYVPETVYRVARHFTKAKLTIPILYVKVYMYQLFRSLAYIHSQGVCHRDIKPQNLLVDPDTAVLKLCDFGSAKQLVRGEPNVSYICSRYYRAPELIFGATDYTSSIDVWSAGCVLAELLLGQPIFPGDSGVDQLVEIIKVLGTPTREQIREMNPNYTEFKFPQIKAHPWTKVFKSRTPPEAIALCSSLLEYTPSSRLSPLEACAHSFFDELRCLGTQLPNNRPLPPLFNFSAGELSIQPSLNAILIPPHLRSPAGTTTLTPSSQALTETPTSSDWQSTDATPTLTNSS
UniProt P16278, sequence (P16278 whole entry, looked up): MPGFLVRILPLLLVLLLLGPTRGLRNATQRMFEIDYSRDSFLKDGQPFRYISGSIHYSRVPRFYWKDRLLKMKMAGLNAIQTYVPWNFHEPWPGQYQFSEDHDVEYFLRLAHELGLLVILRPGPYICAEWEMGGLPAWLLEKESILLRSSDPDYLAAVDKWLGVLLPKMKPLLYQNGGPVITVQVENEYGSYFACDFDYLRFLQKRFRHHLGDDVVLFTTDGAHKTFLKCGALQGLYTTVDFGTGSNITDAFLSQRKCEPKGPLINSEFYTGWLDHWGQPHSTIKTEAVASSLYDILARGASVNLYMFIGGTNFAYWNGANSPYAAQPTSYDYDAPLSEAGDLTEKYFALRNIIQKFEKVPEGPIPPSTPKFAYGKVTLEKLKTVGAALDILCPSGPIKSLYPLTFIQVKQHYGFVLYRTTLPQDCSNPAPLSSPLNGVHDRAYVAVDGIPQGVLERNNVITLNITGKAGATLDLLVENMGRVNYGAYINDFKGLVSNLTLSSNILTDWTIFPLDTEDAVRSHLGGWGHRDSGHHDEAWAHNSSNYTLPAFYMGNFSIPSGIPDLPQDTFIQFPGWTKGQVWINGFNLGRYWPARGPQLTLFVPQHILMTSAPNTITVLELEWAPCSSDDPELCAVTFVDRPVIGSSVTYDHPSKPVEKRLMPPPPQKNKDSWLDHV
UniProt Q9BUJ2, sequence (Q9BUJ2 whole entry, looked up): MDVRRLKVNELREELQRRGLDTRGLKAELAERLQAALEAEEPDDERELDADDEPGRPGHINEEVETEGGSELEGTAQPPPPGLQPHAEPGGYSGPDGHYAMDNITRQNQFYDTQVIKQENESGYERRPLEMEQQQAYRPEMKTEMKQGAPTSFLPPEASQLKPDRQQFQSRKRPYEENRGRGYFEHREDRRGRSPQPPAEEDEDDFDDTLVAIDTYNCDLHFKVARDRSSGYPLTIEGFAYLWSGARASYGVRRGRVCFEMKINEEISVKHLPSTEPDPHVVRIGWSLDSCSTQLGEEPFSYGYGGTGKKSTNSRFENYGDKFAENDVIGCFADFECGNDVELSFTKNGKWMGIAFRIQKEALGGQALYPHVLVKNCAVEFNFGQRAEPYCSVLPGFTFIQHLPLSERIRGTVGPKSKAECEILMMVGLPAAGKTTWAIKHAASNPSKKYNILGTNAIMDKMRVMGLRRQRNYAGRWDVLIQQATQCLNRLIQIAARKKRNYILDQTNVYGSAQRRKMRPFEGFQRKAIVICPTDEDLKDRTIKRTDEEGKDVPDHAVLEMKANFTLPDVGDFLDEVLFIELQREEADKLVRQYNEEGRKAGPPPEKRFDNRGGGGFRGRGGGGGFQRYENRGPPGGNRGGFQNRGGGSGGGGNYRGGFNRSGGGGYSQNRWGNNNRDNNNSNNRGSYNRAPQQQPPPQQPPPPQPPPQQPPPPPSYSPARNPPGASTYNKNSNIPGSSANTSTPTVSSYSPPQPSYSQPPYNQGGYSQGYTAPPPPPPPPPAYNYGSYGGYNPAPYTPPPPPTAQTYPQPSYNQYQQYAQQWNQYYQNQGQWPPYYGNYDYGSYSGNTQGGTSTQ
UniProt Q9Y680, sequence (Q9Y680 whole entry, looked up): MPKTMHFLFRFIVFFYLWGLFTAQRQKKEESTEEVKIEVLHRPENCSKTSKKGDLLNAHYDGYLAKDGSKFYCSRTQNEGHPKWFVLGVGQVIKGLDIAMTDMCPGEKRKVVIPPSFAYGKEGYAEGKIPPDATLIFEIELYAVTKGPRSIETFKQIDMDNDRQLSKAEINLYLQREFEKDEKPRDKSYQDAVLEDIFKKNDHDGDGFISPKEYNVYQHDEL

Row | Target | log2 fold change [1] | log2 fold change [2] | log2 fold change [3] | log2 fold change [4] | log2 fold change (entinostat) | log2 fold change (vorinostat) | log2 fold change (citarinostat) | log2 fold change (silmitasertib) | log2 fold change [5] | log2 fold change [6] | log2 fold change (entospletinib)
1 | HP1BP3 (UniProt Q5SSJ5) | 0.026 | -0.057 | 0.043 | -0.034 | 0.025 | 0.132 | 0.113 | -0.048 | 0.067 | -0.023 | 0.014
2 | FOXK1 (UniProt P85037) | 0.497 | 0.201 | 0.38 | 0.096 | 0 | -0.15 | 0.023 | 0.512 | -1.33 (active) | -0.031 | 0.262
3 | FKBP7 (UniProt Q9Y680) | -0.034 | -0.017 | 0.005 | -0.037 | -0.029 | -0.017 | -0.02 | 0.079 | 0.008 | -0.097 | -0.012
4 | HOMER1 (UniProt Q86YM7) | 0.058 | 0.007 | -0.014 | 0.032 | 0.049 | 0.059 | 0.013 | 0.119 | 0.013 | 0.024 | 0.056
5 | GDI1 (UniProt P31150) | -0.018 | -0.066 | -0.051 | -0.04 | -0.016 | 0.022 | 0.014 | -0.012 | -0.037 | -0.04 | 0.032
6 | FDFT1 (UniProt P37268) | 0.044 | 0.064 | -0.042 | 0.035 | -0.008 | -0.018 | 0.086 | -0.031 | 0.004 | 0.093 | -0.019
7 | GID4 (UniProt Q8IVV7) | -0.165 | -0.03 | -0.032 | -0.146 | 0.289 (active) | -0.074 | 0.006 | 0.118 | -0.017 | -0.052 | -0.021
8 | GMEB1 (UniProt Q9Y692) | 0.066 | -0.072 | -0.047 | 0.027 | 0.073 | 0.001 | 0.057 | 0.112 | -0.053 | -0.004 | -0.027
9 | FUCA1 (UniProt P04066) | 0.028 | -0.028 | -0.519 (active) | -0.03 | 0.014 | 0.015 | 0.096 | 0.019 | -0.043 | -0.372 (active) | -0.018
10 | IFT80 isoform 3 (UniProt Q9P2H3) | 0.027 | 0.031 | -0.081 | 0.003 | -0.005 | 0.04 | 0.011 | -0.085 | -0.086 | -0.093 | -0.019
11 | FUCA2 (UniProt Q9BTY2) | 0.004 | -0.037 | -0.499 (active) | 0.013 | -0.03 | -0.033 | 0.042 | 0.032 | 0.032 | -0.551 (active) | -0.016
12 | GMEB2 (UniProt Q9UKD1) | -0.039 | -0.079 | 0.056 | -0.119 | 0.064 | 0.063 | 0.086 | 0.044 | -0.194 | -0.037 | 0.072
13 | GYG1 (UniProt P46976) | 0.012 | -0.017 | 0.075 | 0.134 | -0.019 | -0.056 | -0.011 | 0.049 | 0.037 | -0.057 | 0.643 (active)
14 | IFRD2 isoform 2 (UniProt Q12894) | -0.044 | -0.279 | 0.003 | 0.11 | -0.2 | -0.244 | -0.028 | 0.276 | -0.008 | 0.046 | 0.29
15 | GLB1 (UniProt P16278) | 0.02 | 0.002 | -0.097 | -0.043 | 0.01 | -0.065 | 0.005 | 0.021 | -0.003 | -0.044 | 0.022
16 | FOXO3 (UniProt O43524) | -0.395 | -0.089 | -0.025 | -0.072 | -0.063 | 0.222 | 0.002 | -0.136 | -0.046 | 0.035 | -0.107
17 | FDPS (UniProt P14324) | 0.009 | -0.136 | -0.48 | -0.14 | 0.001 | 0.215 | 0.142 | -0.108 | -0.026 | -0.069 | -0.007
18 | GATA1 (UniProt P15976) | 0.009 | 0.012 | -0.018 | 0.059 | -0.084 | -0.164 | -0.166 | 0.065 | -0.039 | -0.096 | 0.102
19 | GOLPH3 (UniProt Q9H4A6) | 0.041 | -0.082 | 0.009 | 0 | 0.022 | 0.014 | 0.071 | -0.013 | 0 | -0.043 | -0.016
20 | GLUD1 (UniProt P00367) | -0.058 | -0.014 | -0.043 | -0.032 | -0.051 | -0.061 | -0.023 | -0.095 | 0.082 | 0.052 | 0.173
21 | HSD17B12 (UniProt Q53GQ0) | -0.031 | 0.005 | -0.049 | 0.066 | -0.02 | -0.014 | 0.14 | 0.037 | -0.146 | -0.082 | -0.015
22 | GSK3A (UniProt P49840) | -0.02 | 0.014 | -0.054 | 0.051 | -0.03 | -0.053 | 0.015 | -0.004 | 0.454 (active) | 0.193 | -0.028
23 | HNRNPUL1 (UniProt Q9BUJ2) | -0.059 | 0.028 | -0.081 | -0.059 | -0.012 | 0.03 | 0.002 | 0.034 | 0.08 | -0.046 | -0.029
24 | FAM91A1 (UniProt Q658Y4) | -0.009 | -0.061 | -0.08 | -0.042 | -0.003 | 0.004 | -0.003 | 0.073 | -0.346 | -0.084 | 0.009
25 | GLS isoform 3 (UniProt O94925) | -0.133 | 0.154 | -0.285 | 0.01 | -0.017 | 0.019 | 0.169 | 0 | -0.24 | 0.071 | -0.055
26 | GGT7 (UniProt Q9UJ14) | -0.034 | 0.04 | -0.076 | 0.288 (active) | -0.081 | 0.062 | 0.058 | -0.009 | -0.061 | 0.002 | -0.019
27 | GTF3A (UniProt Q92664) | -0.04 | -0.095 | 0.046 | -0.098 | -0.013 | 0.026 | 0.06 | 0.043 | 0.011 | -0.072 | 0.033
28 | GLUD2 (UniProt P49448) | -0.086 | -0.03 | -0.006 | 0.027 | -0.053 | -0.051 | -0.07 | -0.136 | -0.008 | -0.017 | 0.14
